Source: PubChem (Sanford-Burnham Center for Chemical Genomics)
tim10-1 inh – growth inhibitors of tim10-1 mutant yeast; AID 463190; inhibition, % at 20 µM; S. cerevisiae tim10-1 ts strain growth, BacTiter-Glo, 24 h; hit rate 2.2% among 330,000;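 active = inhibition of at least 40%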;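 also: mutant grown at 25 °C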
tim23-1 inh – growth inhibitors of tim23-1 mutant yeast; S. cerevisiae tim23-1 growth, BacTiter-Glo luminescence, 24 h; inhibition, % at 20 µM; hit rate 1.3% among 330,000; AID 463212;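 active = growth inhibition of the mutant yeast at or above 50%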;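 also: temperature-sensitive mutant grown at 25 °C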
NLRP3 yeast inh – inhibitors of NALP3 inflammasome in yeast; hit rate 0.39% among 330,000; inhibition, % at 10 µM; Yeast reconstituted NLRP3/ASC/caspase-1, beta-gal luminescence, 24 h; AID 2825;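 active = inhibition of 50% or more; inactive = inhibition below 50%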
TIM10 inh – TIM10 yeast growth inhibition; S. cerevisiae TIM10 strain growth, BacTiter-Glo luminescence, 24 h; inhibition, % at 10 µM; hit rate 1.4% among 330,000; AID 463195;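 active = inhibition of 40% or more at the single tested concentration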;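 also: wild-type TIM10 isogenic control strain grown at permissive 25 °C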
NALP1 inh – NALP1 inhibition. inhibition, % at 10 µM. hit rate 0.61% among 280,000. S. cerevisiae NALP1/ASC/caspase-1 growth, X-gal OD620, 72 h; in the data active = inhibition mostly above about 24%, no sharp cut-off; inactive = mostly below about 32%
tim10-1 confirm – tim10-1 yeast growth inhibition, confirmed. shares compounds with tim10-1 inh. S. cerevisiae tim10-1 ts strain growth, BacTiter-Glo, 24 h. hit rate 56% among 7,400. inhibition, % at 20 µM;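 active = inhibition of yeast growth at or above a set limit in either of two repeat tests at 20 µM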;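 also: tim10-1 mutant grown at permissive 25 °C to find synthetic lethal compounds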
tim10 confirm – TIM10 yeast growth inhibition, confirmed. hit rate 63% among 4,600. shares compounds with TIM10 inh. S. cerevisiae tim10 strain growth, BacTiter-Glo luminescence, 24 h. inhibition, % at 10 µM;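 active = inhibition of yeast growth at or above a set limit in either of two replicates at 10 µM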; also: this counterscreen used the strain with wild-type TIM10
tim23-1 conf – tim23-1 yeast growth inhibition, confirmed | shares compounds with tim23-1 inh | S. cerevisiae tim23-1 growth, BacTiter-Glo luminescence, 24 h | inhibition, % at 20 µM | hit rate 83% among 4,400;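 active = inhibition above about 39% in either of two replicate wells at 20 µM, limit read from the data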;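 also: temperature-sensitive tim23-1 mutant grown at 25 °C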
Hits are given with their value; - = inactive; . = no result given. A selection: hits, their analogues and other compounds. The true share with any hit is near 4%.

SMILES | tim10-1 inh | tim23-1 inh | NLRP3 yeast inh | TIM10 inh | NALP1 inh | tim10-1 confirm | tim10 confirm | tim23-1 conf
Oc1c(Cl)cc(Cl)c2cccnc12 | . | . | . | . | - | . | . | .
COCCNC(=O)/C(C#N)=C/c1c(F)cccc1Cl | 63 | 82 | - | 66 | - | 56 | 63 | 77
Cc1ccc(NC(=O)c2cccc3c2C(=O)N(C2CCCCC2)C3)c(C)c1 | - | - | - | - | - | . | . | .
O=C(CCSc1ccccc1Cl)Nc1cccc([N+](=O)[O-])c1 | 56 | 54 | - | 52 | - | 50 | - | 62
CCOC(=O)c1c(C)sc2c1N(C(=O)CCl)c1cc(Cl)ccc1S2 | 42.8 | 61.4 | - | - | - | 42.6 | . | 50.5
CC(=O)Nc1ccc(S(=O)(=O)N2CCN(c3cc(C)ccc3C)CC2)cc1 | 59.8 | 53.9 | - | - | - | 49.5 | . | 46.9
Oc1ccc(-c2n[nH]c(=S)n2Cc2ccccc2)cc1 | - | - | - | - | - | . | . | .
O=[N+]([O-])c1cccc(S(=O)(=O)NCC2CC3CCC2C3)c1 (stereo not drawn) | - | - | - | - | - | . | . | .
CCCCCc1c(C)[nH]c2nc3ccccc3n2c1=O | - | - | - | - | - | . | . | .
COc1ccc(CN2c3c(Br)cccc3C(=O)CS2(=O)=O)cc1 | 42 | 72 | . | - | . | 41 | . | 60
CSc1nc2ccc(NS(=O)(=O)c3ccc(Cl)s3)cc2s1 | 43.8 | 58.5 | - | 47.5 | - | 32.4 | 43.8 | 78.2
COC1(C)CC2C(CC1OC(=O)c1cc([N+](=O)[O-])cc([N+](=O)[O-])c1)C2(C)C (stereo not drawn) | 60 | 65 | - | 63 | - | 61 | 62 | 68
CCOC(=O)CN1CCC(c2cc(-c3ccc(Cl)cc3)n[nH]2)CC1 | - | - | - | - | - | . | . | .
COc1ccc(CCNC(=S)NC(=O)c2ccccc2)cc1OC | 48 | 56 | - | 53 | - | 39 | 31 | 44
CC(=O)Oc1cccc(/C=c2\sc3nc(-c4ccco4)nn3c2=O)c1 | 54 | 61 | - | - | - | 43 | . | 63
Cc1ccc(N=C2NC(=O)/C(=C\c3ccsc3)S2)c(C)c1 | 52 | 58 | - | 47 | - | - | - | 66
COc1ccc(CNC(=O)C2CCCN2)cc1OC (stereo not drawn) | - | - | - | - | - | . | . | .
CC(=O)Oc1ccc2occ(-c3ccccc3)c2c1 | - | - | - | - | - | . | . | .
CCc1nn2cc(C(=O)c3cc(Cl)ccc3O)cnc2c1-c1ccc(F)cc1 | - | - | - | - | - | . | . | .
CN(C(=O)CSc1nc2ccccc2o1)C1CCCCC1 | - | - | - | - | . | . | . | .
O=c1oc2cc(Oc3c([N+](=O)[O-])cc(C(F)(F)F)cc3[N+](=O)[O-])ccc2c2c1CCCC2 | 72 | 76 | - | 69 | - | 65 | 74 | 79
O=C(NCc1ccccc1F)C1CCCN1S(=O)(=O)c1ccc(F)cc1 (stereo not drawn) | - | - | - | - | - | . | . | .
CCCN(C(=O)c1cnccn1)c1c(N)n(Cc2ccccc2)c(=O)[nH]c1=O | - | - | - | - | . | . | . | .
Cc1nn2c(NCc3ccccn3)cc(C(C)(C)C)nc2c1-c1ccccc1 | 62 | 58 | - | 56 | . | 37 | 72 | 62
Cc1ccc(C(=O)Sc2cccccc2=O)cc1 | 74 | 89 | - | 73 | - | 77 | 89 | -
SMILES | tim10-1 inh | tim23-1 inh | NLRP3 yeast inh | TIM10 inh | NALP1 inh | tim10-1 confirm | tim10 confirm | tim23-1 conf
CN(Cc1ccccc1)C(=O)c1[nH]cnc1C(=O)Nc1cccc(Cl)c1 | - | - | - | - | . | . | . | .
CCOC(=O)/C(=N\Nc1ccc(Cl)cc1)c1csc(Nc2ccccc2)n1 | - | - | - | - | - | . | . | .
Cc1cc(N/N=C/c2ccc(Cl)cc2)nc(NCc2ccccc2)n1 | 48 | 75 | - | - | - | 41 | . | -
CCNS(=O)(=O)c1ccc(CCC(=O)Nc2ccc3c(c2)OCCO3)cc1 | - | - | - | - | - | . | . | .
Cc1nc2ccccc2n1C(=O)c1ccc(Cl)cc1[N+](=O)[O-] | 48 | 50 | - | - | - | 33 | . | 39
CCCOc1ccc(N)cc1N | 50 | 56 | - | - | - | - | . | -
COc1cccc(NC(=O)CSc2nnnn2C2CCCCC2)c1 | - | - | - | - | - | . | . | .
O=C(Nc1ccc(F)cc1)C1C(c2ccccc2)C1(Cl)Cl (stereo not drawn) | 48.3 | 59.2 | - | 41.4 | - | 38.7 | - | 40.3
Cc1cc(NC(=O)Cc2ccccc2[N+](=O)[O-])no1 | - | - | - | - | - | . | . | .
Cc1ccc(C(=O)O/N=C(\N)Cc2cccs2)cc1[N+](=O)[O-] | 43 | 88 | - | 83 | - | 67 | 85 | 83
C#CCn1c(=NC(=O)CN2C(=O)CCC2=O)sc2cc(S(N)(=O)=O)ccc21 | - | - | - | - | - | . | . | .
COc1ccc(-n2ncc3c(N4CCC(C)CC4)ncnc32)cc1 | - | - | - | - | - | . | . | .
Cc1ccc2cc(CN(c3cccc(C)c3C)S(=O)(=O)c3ccccc3)c(=O)[nH]c2c1 | - | - | - | - | - | . | . | .
CC1=CC(C)(C)N(C(=O)CN2C(=O)c3ccccc3C2=O)c2ccccc21 | 42.7 | 60.2 | - | 40.4 | - | - | - | 51.0
O=c1oc2ccccc2nc1/C=C(O)/C=C/c1ccc(F)cc1 | 41.3 | 63.6 | - | 56.0 | - | 58.8 | 57.5 | -
C=CC[C@H]1Cc2c(cccc2[N+](=O)[O-])[C@H](CC=C)N1 | - | - | - | - | - | . | . | .
Cc1c(NS(C)(=O)=O)cccc1-c1nc2cccnc2s1 | - | - | - | - | - | . | . | .
CCCCCc1ccc(CC(=O)Nn2c(C)nc3ccccc3c2=O)cc1 | 60 | 52 | - | - | - | 48 | . | 69
COC(=O)[C@]1(Cc2ccccc2)N[C@H](c2ccc(-c3cc(C(C)=O)cs3)cc2)[C@@H]2C(=O)N(C)C(=O)[C@@H]21 | - | - | - | - | . | . | . | .
Cc1cccc(C(=O)O/N=C(\N)c2cccc([N+](=O)[O-])c2)c1 | 73.9 | 52.8 | - | 57.9 | - | 80.4 | 48.6 | 50.5
COc1cc(C=O)c(Br)cc1OC1CCCC1 | 48 | 56 | - | 45 | - | 33 | 34 | 53
COc1ccc(S(=O)(=O)N2CCC(C(=O)NCc3ccncc3)CC2)cc1 | - | - | - | - | - | . | . | .
COc1cc(NC(=O)C2CC(c3c(F)cccc3Cl)=NO2)c(OC)cc1Cl (stereo not drawn) | - | - | - | - | - | . | . | .
CC1CCN(C(=O)c2ccc3c(c2)NC(=O)/C(=C/c2ccccc2)S3)CC1 | 42 | 50 | - | - | - | - | . | 47
O=[N+]([O-])c1nn(-c2ccc3c(c2)OCCO3)n(O)c1=NC1CCCC1 | 55 | - | - | 58 | - | 47 | 41 | .
CC(C)N1C(=O)/C(=C/c2nc3ccccc3c(=O)n2-c2ccccc2)c2ccccc21 | 46.0 | 59.7 | - | 47.3 | - | 40.0 | 44.0 | 57.5
CS(=O)(=O)Nc1ccc(C2=NN(S(=O)(=O)c3ccc(F)cc3)C(c3ccco3)C2)cc1 (stereo not drawn) | - | - | - | - | - | . | . | .
COc1ccc(CC(=O)NCc2csc(-c3cccs3)n2)cc1OC | - | - | - | - | - | . | . | .
